The values below come from PubChem BioAssay AID504734 (The Scripps Research Institute Molecular Screening Center, 2011).

Structures are written as SMILES. In all, about 340,000 compounds went through this assay and about 730 (0.21%) were called active.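 Rule for the calls: active = inhibition above the mean over all tested compounds plus 3 SD (cut at about 21% in these data); inactive = the rest.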 Shown is part of a subset that was picked to be rich in actives.

In this assay the target is Toll-like receptor 9 (Homo sapiens) + Myeloid differentiation primary response protein MyD88 (Homo sapiens) (UniProt Q9NR96+Q99836). Put plainly: inhibitors of TLR9-MyD88 association in cells, primary screen, cell-based, CHO, BLA complementation, fluorescence (AID 504734).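 Note: 0% = DMSO only wells and 100% = clavulanate BLA inhibitor control wells.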 The settings on record: CHO BLA complementation TLR9-MyD88, CCF4 FRET ratio; at 4.98 µM; active compounds read high.
Chain of Toll-like receptor 9 (Homo sapiens) + Myeloid differentiation primary response protein MyD88 (Homo sapiens) (Q99836 whole entry, looked up): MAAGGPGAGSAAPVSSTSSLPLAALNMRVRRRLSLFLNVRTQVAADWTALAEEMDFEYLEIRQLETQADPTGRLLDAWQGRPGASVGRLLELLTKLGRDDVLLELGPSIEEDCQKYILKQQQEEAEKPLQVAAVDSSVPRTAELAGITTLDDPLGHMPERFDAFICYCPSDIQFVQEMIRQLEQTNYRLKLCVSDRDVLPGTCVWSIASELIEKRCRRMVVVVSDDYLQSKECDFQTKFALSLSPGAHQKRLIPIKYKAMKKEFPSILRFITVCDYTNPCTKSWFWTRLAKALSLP
Chain of Toll-like receptor 9 (Homo sapiens) + Myeloid differentiation primary response protein MyD88 (Homo sapiens) (Q9NR96 whole entry, looked up): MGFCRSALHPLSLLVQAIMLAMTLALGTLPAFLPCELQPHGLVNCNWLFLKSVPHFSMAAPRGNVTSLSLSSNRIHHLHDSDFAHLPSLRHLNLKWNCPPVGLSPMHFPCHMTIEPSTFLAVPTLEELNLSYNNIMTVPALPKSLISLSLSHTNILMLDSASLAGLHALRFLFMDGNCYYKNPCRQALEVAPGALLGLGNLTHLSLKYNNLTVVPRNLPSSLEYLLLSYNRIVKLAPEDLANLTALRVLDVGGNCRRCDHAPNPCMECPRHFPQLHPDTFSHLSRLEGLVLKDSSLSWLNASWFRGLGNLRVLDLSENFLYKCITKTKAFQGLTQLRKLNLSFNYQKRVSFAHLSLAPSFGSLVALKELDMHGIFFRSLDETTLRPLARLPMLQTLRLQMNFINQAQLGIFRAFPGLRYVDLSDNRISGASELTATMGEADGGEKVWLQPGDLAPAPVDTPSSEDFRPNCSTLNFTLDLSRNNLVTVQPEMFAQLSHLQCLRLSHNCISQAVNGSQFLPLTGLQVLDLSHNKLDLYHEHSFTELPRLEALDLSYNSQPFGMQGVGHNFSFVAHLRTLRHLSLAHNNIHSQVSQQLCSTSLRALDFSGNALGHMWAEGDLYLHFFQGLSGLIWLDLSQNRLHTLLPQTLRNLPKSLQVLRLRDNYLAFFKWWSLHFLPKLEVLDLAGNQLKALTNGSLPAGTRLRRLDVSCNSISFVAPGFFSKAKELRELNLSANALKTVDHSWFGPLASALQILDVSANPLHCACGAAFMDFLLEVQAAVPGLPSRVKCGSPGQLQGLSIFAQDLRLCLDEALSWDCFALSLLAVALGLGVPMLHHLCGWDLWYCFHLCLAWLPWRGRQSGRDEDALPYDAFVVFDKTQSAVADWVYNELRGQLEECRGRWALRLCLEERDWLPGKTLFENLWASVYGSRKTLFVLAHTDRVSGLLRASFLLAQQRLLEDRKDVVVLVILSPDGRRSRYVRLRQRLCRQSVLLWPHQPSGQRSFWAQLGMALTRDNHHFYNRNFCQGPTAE
One may read the inhibition as the drop in the measured response relative to a control, in per cent. For the compound `Nc1cc(C(=O)N2CCN(c3ccccc3Cl)CC2)ccc1N1CC2CC(C1)c1cccc(=O)n1C2` (configuration not stated), the inhibition is -8.79% (inactive). In the case of `CCCCCCNC(=O)O[C@]12C[C@@H](C(=O)OC)[C@@H](C(=O)OC)C[C@@]1(O)CN(S(=O)(=O)c1ccc(C)cc1)C2` it was -7.21% (inactive); in that of `COC(=O)N(C)C[C@@H]1OCc2cnnn2CCCC(=O)N([C@@H](C)CO)C[C@@H]1C`, -7.29% (inactive). In the case of `O=C1C(Cl)=C(Oc2ccccc2)C(=O)c2ccccc21` it was 56.9% (active); in that of `COc1cc(C(=O)N2CCN(C)CC2)cc(OC)c1OC`, 8.16% (inactive); in that of `O=[N+]([O-])c1c(NCCO)cc(Sc2nc3ccccc3s2)c2nonc12`, 43.3% (active).

As for `S=C(Nc1ccccc1)Nc1ccc2ccccc2c1`, the inhibition is -11.2% (inactive). Then `O=[N+]([O-])c1cccc(/C=N/Nc2ncc(Br)cn2)c1`, with -10.4% (inactive); and `NC(=O)c1ccc(NC(=O)COC(=O)c2c3c(nc4ccccc24)/C(=C\c2ccc4c(c2)OCO4)CCC3)cc1`, with 8.83% (inactive); and `COc1ccc(CN2C[C@H]3CON(C)[C@H]3C[C@H]2c2ccc(-c3cccc(F)c3)cc2)cc1`, with 4.13% (inactive). Regarding `C[C@H]1Cn2cnc(C(=O)N[C@H](C)c3ccccc3)c2C(=O)N1`, the inhibition is -9.33% (inactive). In the case of `CNC(=S)NNC(=O)c1sccc1OCc1ccccc1` it was -6.12% (inactive); in that of `Cn1cnnc1SCc1nnc(-c2ccccc2Br)o1`, -5.92% (inactive); in that of `COc1ccc(NS(=O)(=O)c2ccc(NC(=S)NC(=O)/C=C/c3ccc(C)cc3)cc2)nn1`, 4.17% (inactive). In the case of `O=C(Cc1ccc([N+](=O)[O-])cc1)NCCS(=O)(=O)N1CCN(c2ccccc2)CC1` it was 12.1% (inactive). For the compound `C[C@@H]1CN([C@@H](C)CO)C(=O)c2c(c3ccccc3n2C)-c2ccccc2CO[C@H]1CN(C)C(=O)C1CC1`, the inhibition was -4% (inactive). Then `O=C(O)C1CCCN1c1nc(Cl)ccc1[N+](=O)[O-]` (configuration not stated), with -12.8% (inactive); and `COc1ccc(-c2cc(-c3ccc(N)cc3)nc(N)c2C#N)cc1OC`, with -1.14% (inactive).

As to `O=C1c2cccc3c([N+](=O)[O-])ccc(c23)C(=O)N1CC1CCCO1` (configuration not stated), the inhibition was 56.9% (active). In the case of `CCOC(=O)c1c(NC(=O)COC(=O)c2ccc(S(=O)(=O)C(F)F)cc2)sc(C(=O)N(C)C)c1C` it was -11.2% (inactive). As for `O=C(COC(=O)/C=C/c1cccs1)NC1CCCCC1`, the inhibition is 2.5% (inactive). Then `Nc1cccc(-c2cc(-c3ccccc3)nc(-c3cccc(N)c3)n2)c1`, with 4.91% (inactive). Then `Cc1ccc(S(=O)(=O)N2C[C@@H](C)[C@]3(C2)[C@H](O)[C@H](OC(=O)NCc2ccccc2)C[C@H]2C(=O)N(c4ccccc4)C(=O)[C@H]23)cc1`, with -1.46% (inactive).

Consider `Cc1nc2ccccc2nc1CC(O)(c1ccccc1)c1ccccc1`, for which the inhibition was 2.03% (inactive). `C#CCN(C[C@H]1[C@H](OC(=O)NC2CCCC2)[C@H](OC(=O)NC2CCCC2)C[C@H]2C(=O)N(c3ccccc3)C(=O)[C@@H]12)S(=O)(=O)c1ccc(C)cc1`: the inhibition is -5.56% (inactive). With `O=[N+]([O-])c1ccc(C(S(=O)(=O)Cc2ccccc2)S(=O)(=O)Cc2ccccc2)cc1`, the inhibition is 2.65% (inactive). On to `COc1ccc(OC)c(N=Cc2c(O)[nH]c3ccccc23)c1`, for which the inhibition was 41.1% (active). Then `CCOC(=O)N1CCN(Cc2nnc(-c3ccccc3Cl)o2)CC1`, with 7.73% (inactive); and `Cc1ccc2cccc([N+](=O)[O-])c2n1`, with 4.24% (inactive). For the compound `O=[N+]([O-])c1ccc(N=NNc2ccc([N+](=O)[O-])cc2)cc1`, the inhibition was -10.5% (inactive). Then `CSc1ncccc1C(=O)N1CCCC(Nc2ccc(F)c(F)c2)C1` (configuration not stated), with -7.83% (inactive); and `COc1cc2[nH]c(O)c(C=O)c2cc1OC`, with -8.58% (inactive).

For `COc1ccc(-c2nn(-c3ccccc3)cc2/C=N/Nc2ccccn2)cc1OC`, the inhibition was 27.6% (active). Then `CCOc1cccc(=O)c2c(C)n(CC3CCCO3)c(C)c12` (configuration not stated), with 1.31% (inactive); and `COc1ccc(/C=C2\SC(=S)N(CCC(=O)N3CCOCC3)C2=O)cc1OC`, with -12.7% (inactive).

Consider `CCCc1cc(=O)oc2c(C)c(OCC(=O)Nc3ccccn3)ccc12`, for which the inhibition is 6.85% (inactive). With `COc1ccc(S(=O)(=O)N(C)C[C@H]2OCc3cnnn3CCCC(=O)N([C@H](C)CO)C[C@H]2C)cc1`, the inhibition is -12.9% (inactive).

On to `Cc1cccc(COc2ccccc2/C=N/Nc2ccc([N+](=O)[O-])cc2)c1`, for which the inhibition was 21.7% (active). `Nc1ccccc1-c1nc2ccncc2[nH]1`: the inhibition was 5.69% (inactive).

For the compound `Cc1ccc(S(=O)(=O)N2CCCCC2)cc1NC(=O)CCNC(=O)c1ccccc1Cl`, the inhibition is -7.91% (inactive).

On to `O=C1NC(=O)C2C1C(c1ccc([N+](=O)[O-])cc1)=NN2Cc1ccccc1` (configuration not stated), for which the inhibition is 27.8% (active). In the case of `COc1ccc(-c2c(C#N)cnc(C)c2C)c(O)c1OC` it was -8.05% (inactive). Consider `Cn1nc(N)c2ncc(C(Cl)(Cl)Cl)nc21`, for which the inhibition was -17.4% (inactive). As to `COc1ccc([C@H]2N[C@]3(CCCN(Cc4ccco4)C3=O)[C@H]3C(=O)N(C)C(=O)[C@@H]23)cc1`, the inhibition was -4.25% (inactive). In the case of `CCC1NC(=O)c2cccnc2-n2c1nc1ccc(C)cc1c2=O` (configuration not stated) it was 8.64% (inactive). In the case of `COc1ccc(-c2cc(C(F)(F)F)nc(S(C)(=O)=O)n2)cc1OC` it was 27.6% (active); in that of `CC1(C)CC(=O)C(CC(=O)N2CCC(Cc3ccccc3)CC2)C(=O)C1`, -5.62% (inactive).

`COc1cc(C(=O)OCCCN2CCOCC2)cc(OC)c1OC`: the inhibition is 1.8% (inactive).

With `COc1cc(C=NC2CCCCC2)ccc1O`, the inhibition was -10.8% (inactive).

As for `O=C(COC(=O)c1c2c(nc3ccccc13)CCCC2)c1ccc(Br)s1`, the inhibition was -5.16% (inactive). Then `COc1ccc(/C=C/C(=O)OCC(=O)NC2CCCCCC2)cc1OC`, with -1.25% (inactive); and `C[C@H]1CN([C@@H](C)CO)C(=O)CCCn2cc(nn2)CO[C@@H]1CN(C)S(=O)(=O)c1cccs1`, with -3.23% (inactive). As to `CC(=O)c1ccccc1NC(=O)COC(=O)C1COc2ccccc2O1` (configuration not stated), the inhibition was 2.77% (inactive). In the case of `Cc1cc(C)nc(SCc2ccccc2C#N)n1` it was 23.9% (active); in that of `O=C(Nc1ccc(F)cc1)c1ccc(S(=O)(=O)NCc2cccnc2)cc1`, -9.53% (inactive).

On to `Cc1cccc(NC(=O)c2nc(S(=O)(=O)Cc3ccccc3)ncc2Cl)c1`, for which the inhibition was 48.7% (active). Then `O=C(NCCCNCc1ccccc1)c1ccc(/C=N/O)nc1`, with -3.77% (inactive); and `O=C(NCCN1CCOCC1)C1CCN(S(=O)(=O)c2ccccc2)CC1`, with -8.07% (inactive). Then `NC(=O)CSc1nnc(-c2cccc(S(=O)(=O)N3CCOCC3)c2)o1`, with 10.4% (inactive); and `Cc1cc2c3ccccc3[nH]c(=O)n2n1`, with 1.06% (inactive).

Consider `CCc1ccccc1NC(=O)CN1CCN(C(=O)c2cc(C3CC3)nn2-c2ccccc2)CC1`, for which the inhibition was -43.9% (inactive). For the compound `COc1ccc(C2CC(c3cccs3)=NN2c2nc(C)c(C(C)=O)s2)cc1OC` (configuration not stated), the inhibition was -3.47% (inactive). In the case of `COCOCCn1cc(CN2CCS(=O)(=O)N(Cc3ccc(-c4ccc(OC)cc4)cc3)C(CC(C)C)C2=O)nn1` (configuration not stated) it was -1.5% (inactive); in that of `COc1ccccc1CSc1ncc(-c2ccc([N+](=O)[O-])cc2)[nH]1`, 21.5% (active). Then `Cc1ccn(CC(=O)NC2CCCN(Cc3ccccc3F)C2)n1` (configuration not stated), with 9% (inactive). Then `COc1ccc(-c2ccc(Nc3ccc(S(=O)(=O)N4CCCC4)cc3)nn2)cc1OC`, with -1.95% (inactive); and `COc1ccccc1/C=C/C(=O)OCC(=O)NC1CCCCCC1`, with 22.6% (active). With `Cc1ccc(S(=O)(=O)N2CCOCC2)cc1NC(=O)c1ccncc1`, the inhibition was -10.3% (inactive). Then `CC1(c2cccc(Br)c2)NC(=O)N(CC(=O)NCCC2=CCCCC2)C1=O` (configuration not stated), with 3.69% (inactive); and `CCN(CC)C(=O)C1=C(C)N(Cc2ccc(OC)cc2)C(=O)C(CC(=O)NCc2ccco2)C1` (configuration not stated), with 7.39% (inactive); and `CN(O)C(=S)c1ccccc1`, with 21.8% (active). Then `Cc1cc2cc3n(c2nn1)N=C(Cl)CC3`, with -2.59% (inactive); and `COc1ccc(-c2cnc(SCCNC(=O)c3ccc4c(c3)OCO4)[nH]2)cc1`, with -7.86% (inactive). In the case of `C[C@H]1CN([C@@H](C)CO)S(=O)(=O)c2ccc(Br)cc2O[C@H]1CN(C)C(=O)c1cnccn1` it was 5.72% (inactive); in that of `CCN1C(=O)[C@H]2[C@@H](c3ccc(C(F)(F)F)cc3)N[C@]3(CCCN(Cc4ccc(Br)cc4)C3=O)[C@H]2C1=O`, 5.46% (inactive).

On to `O=c1[nH]c2ccccc2n1C1CCN(CCOc2ccccc2)CC1`, for which the inhibition was -9.37% (inactive).

With `Cc1cccc(CS(=O)(=O)c2ncc(Cl)c(C(=O)Nc3ccc(F)cc3)n2)c1`, the inhibition was 35.3% (active).

For the compound `C[C@@H]1CN([C@@H](C)CO)S(=O)(=O)c2ccc(-c3ccc(C(=O)N(C)C)cc3)cc2O[C@@H]1CN(C)Cc1ccccc1C(=O)O`, the inhibition was -6.78% (inactive). In the case of `O=C(CSc1ncn[nH]1)Nc1nc2c(F)c(F)c(F)cc2s1` it was -0.11% (inactive); in that of `Cc1cc(C)c2c(=O)n3c(nc2c1)C(CC(C)C)NC(=O)c1cc2ccccc2cc1-3` (configuration not stated), 9.57% (inactive); in that of `COc1ccc(S(=O)(=O)N2CCCCC2)cc1C(=O)NC1CCS(=O)(=O)C1` (configuration not stated), -5.76% (inactive). In the case of `Cc1noc(C)c1NC(=O)N(C)C[C@@H]1Oc2cc(Br)ccc2S(=O)(=O)N([C@@H](C)CO)C[C@H]1C` it was 6.19% (inactive); in that of `CCN(CC)CCCC(C)n1c2nc(=O)[nH]c(=O)c-2nc2cc(Cl)ccc21` (configuration not stated), 22.6% (active). `O=C(COC(=O)c1cncc(Br)c1)Nc1ccc(S(=O)(=O)N2CCOCC2)cc1`: the inhibition was -5.67% (inactive). Then `COc1ccccc1C1CCN(c2ccc([N+](=O)[O-])cn2)CC1`, with -2.92% (inactive); and `CN=c1scc(-c2cc(OC)ccc2OC)n1/N=C/c1c(C)[nH]c2ccccc12`, with 6.42% (inactive); and `CCN1CCN(CCNC(=O)c2ccc3c(c2)NC(=O)/C(=C\c2cccc(Cl)c2)S3)CC1`, with 13.2% (inactive). In the case of `O=C1NC(Cc2ccccc2)c2nc3ccc(Br)cc3c(=O)n2-c2cc3ccccc3cc21` (configuration not stated) it was 4.34% (inactive); in that of `COc1ccc(NC(=O)/C(Cl)=C(/Cl)S(=O)Cc2ccc(C)cc2)cn1` (configuration not stated), 36.2% (active); in that of `COc1ccc([C@H]2C[C@@H](n3cc(COC(=O)c4ccccc4)nn3)[C@H](O)CN2C(=O)c2cccs2)cc1`, -6.05% (inactive).

Regarding `Cc1sc2ncnc(SCC(=O)NC3CCS(=O)(=O)C3)c2c1C` (configuration not stated), the inhibition is -4.28% (inactive).

Regarding `Cc1ccc(CS(=O)(=O)c2ncc(Cl)c(C(=O)Nc3nnc(C)s3)n2)cc1`, the inhibition was 12.2% (inactive). Take `CN(Cc1ccccc1)C(=O)CCC1CCN(C(=O)c2ccco2)CC1`: the inhibition is 0.05% (inactive). Then `Cc1ccc(C(=O)NC(C)C(c2cccs2)N2CCOCC2)cc1C` (configuration not stated), with -1.7% (inactive); and `COc1ccc([C@H]2N[C@]3(CCCN(CC4CCCCC4)C3=O)[C@H]3C(=O)N(C)C(=O)[C@@H]23)cc1`, with 1.4% (inactive).

For `Cc1nnc(SC(C)C(=O)c2c[nH]c3ccccc23)n1C1CC1` (configuration not stated), the inhibition is -9.37% (inactive). In the case of `Cc1cc(C)cc(OCC(=O)NNC(=O)CCN2C(=O)c3ccccc3C2=O)c1` it was -3.37% (inactive). Then `O=C1CCC(C(=O)OCC(=O)Nc2ccc(OC(F)F)cc2)=NN1`, with -4.91% (inactive); and `CN(C)C(CNC(=O)c1cc(Br)c(Br)s1)c1ccco1` (configuration not stated), with 6.8% (inactive). For the compound `Cc1cc(C)cc(NC(=O)CCN2C(=O)c3ccccc3C2=O)c1`, the inhibition was -4.31% (inactive). With `Cc1ccc(C(=O)OCC(=O)NC2CCCCCCC2)cc1C`, the inhibition was -1.15% (inactive). Then `CC1C(=O)N(Cc2cn(Cc3ccco3)nn2)CCS(=O)(=O)N1Cc1ccc(-c2cccc(CO)c2)cc1` (configuration not stated), with -1.07% (inactive).
